This is an account of results in PubChem BioAssay AID720697 (Broad Institute, 2013).

The structures appear in SMILES notation. Measured potencies and affinities stand elsewhere. Records with an inconclusive call do not appear. Active and inactive are the calls of the source.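 Rule for the calls: active = signal loss with fitted half-maximal concentration at or below twice the top valid tested dose in every test run; inconclusive = runs disagree, flat 30 to 70% signal loss, or poor fit; inactive = all runs flat, opposite direction, or potency beyond limit.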

The assay can be described thus: general mammalian cell viability loss – inhibitor set, cherry-pick, set 2, cytotoxicity control for miR-122 modulator project, dose response (AID 720697). Conditions: HEK293T viability, CellTiter-Glo luminescence, 48 h; series mostly up to 26 µM.
As to `COc1ccc(S(=O)(=O)Nc2cccc3c2O[C@H](CN(C)CC2CCCCC2)[C@@H](C)CN([C@H](C)CO)C3=O)cc1`, the call was inactive. Consider `COc1ccc(-c2c(C)nn3c(N)c(-c4ccccc4)cnc23)cc1OC`, for which the outcome was inactive. As for `CCNC(=O)C[C@H]1CC[C@@H]2[C@@H](COc3ccc(NC(=O)Nc4cccc(Cl)c4)cc3C(=O)N2C)O1`, the outcome was inactive. As to `O=C(Nc1ccccc1F)N1[C@H](CO)[C@@H]2c3ccccc3NC[C@@H]21`, the call was inactive.

As for `CN1[C@@H](CO)[C@@H]2c3ccccc3N(C(=O)Nc3cc(F)ccc3F)C[C@@H]21`, the compound was classed as inactive. For `CN1C(=O)c2cc(NC(=O)c3cccc(F)c3)ccc2OC[C@H]2O[C@@H](CC(=O)O)CC[C@H]21` the value was “inactive”; for `Cc1nn(C)cc1NC(=O)C[C@H]1CC[C@H]2[C@H](COc3ccc(NC(=O)c4cccc(F)c4)cc3C(=O)N2C)O1`, “inactive”. For `COC(=O)C[C@@H]1CC[C@@H]2[C@@H](COc3ccc(NC(=O)c4cscn4)cc3C(=O)N2C)O1` the value was “inactive”; for `C[C@@H]1CN([C@@H](C)CO)S(=O)(=O)c2ccc(C#CC3CC3)cc2O[C@@H]1CN(C)C(=O)c1cccc(F)c1`, “inactive”.

In the case of `NC(=O)c1cn(-c2ccccc2)nc1-c1cc2ccccc2oc1=O`, the compound was called inactive. Regarding `CCNC(=O)Nc1ccc2c(c1)C(=O)N(C)[C@H]1CC[C@H](CC(=O)NCc3ccccc3F)O[C@H]1CO2`, the result was inactive. For `CN1C(=O)c2cc(NC(=O)c3cccc(F)c3)ccc2OC[C@H]2O[C@H](CC(=O)O)CC[C@H]21` the value was “inactive”. For `CNC(=O)C[C@H]1CC[C@@H]2[C@H](COc3ccc(NC(=O)c4cccc(OC)c4)cc3C(=O)N2C)O1` the value was “inactive”.
